Legend:
Conditions in all cases: Compound Concentration (nM):1000
SIK = tested on: T1, SIK
T1 construct: gene SIK1

SLK = tested on: SLK
SNARK = tested on: T2, SNARK
T2 construct: gene NUAK2

SNRK = tested on: SNRK
SRC = tested on: SRC
SRMS = tested on: SRMS
SRPK1 = tested on: SRPK1
SRPK2 = tested on: SRPK2
SRPK3 = tested on: SRPK3
STK16 = tested on: STK16
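Further: KINOMEscan scanMAX binding as percent activity remaining versus control; lower means stronger binding.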

| Structure (SMILES) | Percent Control (SIK) [%] | Percent Control (SLK) [%] | Percent Control (SNARK) [%] | Percent Control (SNRK) [%] | Percent Control (SRC) [%] | Percent Control (SRMS) [%] | Percent Control (SRPK1) [%] | Percent Control (SRPK2) [%] | Percent Control (SRPK3) [%] | Percent Control (STK16) [%] |
| --- | --- | --- | --- | --- | --- | --- | --- | --- | --- | --- |
| CN1CCN(C(=O)c2ccc(NC(=O)Nc3ccc(N(C)c4ccnc(Nc5ccc(CS(C)(=O)=O)cc5)n4)cc3)cc2)CC1.Cl [GW830263A] | 92 | 8.9 | 39 | 78 | 100 | 77 | 2.3 | 80 | 7.7 | 15 |
| COc1cc2ncn(-c3cc(O[C@H](C)c4ccccc4Cl)c(C(N)=O)s3)c2cc1OC [GSK237701A] | 100 | 0.4 | 4.3 | 91 | 79 | 92 | 100 | 100 | 100 | 60 |
| COc1cc(/C=N/Nc2ncnc3[nH]ncc23)ccc1O [GW578748X] | 87 | 100 | 36 | 100 | 22 | 39 | 97 | 91 | 98 | 32 |
| COc1ccc2cc(-c3c(-c4ccncc4)nc(-c4ccc(S(C)(=O)=O)cc4C)n3C)ccc2c1 [SB-633825] | 96 | 1.7 | 82 | 91 | 82 | 85 | 90 | 76 | 83 | 93 |
| C[C@@H](Oc1cc(-n2cnc3ccc(OC4CCN(C)CC4)cc32)sc1C(N)=O)c1ccccc1Cl [GSK579289A] | 100 | 7.9 | 1 | 59 | 100 | 94 | 92 | 86 | 100 | 69 |
| NS(=O)(=O)c1ccc(N/N=C2\C(=O)Nc3ccc(Cl)cc32)cc1 [GW280670X] | 100 | 100 | 91 | 100 | 100 | 100 | 97 | 100 | 88 | 84 |
| CCS(=O)(=O)c1ccc(OC)c(Nc2ncc(-c3cccc(OC)c3)o2)c1 [GW580509X] | 97 | 100 | 96 | 100 | 26 | 54 | 96 | 100 | 100 | 37 |
| Nc1ncnc2occ(-c3ccc(NC(=O)Nc4cc(C(F)(F)F)ccc4F)cc3)c12 [GW770249X] | 100 | 6.3 | 87 | 100 | 92 | 91 | 74 | 76 | 63 | 97 |
| COc1ccc(COc2ccc(Cc3cnc(N)nc3N)cc2OC)cc1 [GW632580X] | 96 | 93 | 88 | 87 | 88 | 100 | 100 | 95 | 100 | 93 |
| COC(=O)Nc1nc2ccc(Oc3ccc(NC(=O)Nc4cc(C(F)(F)F)ccc4F)cc3)cc2s1.Cl [GW693917A] | 98 | 68 | 86 | 100 | 54 | 92 | 86 | 90 | 74 | 76 |
| COc1cc(N2CCN(C(C)C)CC2)ccc1Nc1nc(Nc2ccc(F)cc2C(=O)NC[C@@H](O)CO)c2cc[nH]c2n1 [GSK1392956A] | 100 | 100 | 66 | 87 | 100 | 100 | 99 | 99 | 100 | 85 |
| CC1=C(C(=O)Nc2ccc3[nH]ncc3c2)C(c2ccc3ccccc3c2)CC(=O)N1 (stereo not shown) [GSK270822A] | 100 | 83 | 7.1 | 95 | 74 | 100 | 85 | 100 | 100 | 88 |
| CC(C)COC(=O)c1ccc2c(c1)/C(=C/Nc1ccc(S(N)(=O)=O)cc1)C(=O)N2 [GW416981X] | 100 | 100 | 13 | 100 | 100 | 100 | 100 | 100 | 100 | 6.8 |
| Cc1cc(O)cc(C)c1/C=C/c1cncc(C(N)=O)c1 [GW435821X] | 38 | 100 | 92 | 100 | 57 | 38 | 88 | 100 | 85 | 98 |
| COc1ccc2[nH]c3c4[nH]c5ccc(OC)cc5c4c4c(c3c2c1)C(=O)NC4=O [GW296115X] | 67 | 96 | 59 | 56 | 87 | 100 | 86 | 94 | 100 | 74 |
| O=C1Nc2ccc(C(=O)c3ccco3)cc2C1=Cc1cc(Cl)c(O)c(Cl)c1 [GW406108X] | 93 | 100 | 79 | 100 | 100 | 89 | 88 | 100 | 100 | 60 |
| COc1cccc(-c2c[nH]c3c(N/N=C/c4ccncc4)ncnc23)c1 [GW814408X] | 92 | 76 | 56 | 100 | 27 | 100 | 38 | 100 | 60 | 65 |
| Cl.O=C(Nc1ccc(Oc2ccc3[nH]c(NC(=O)c4ccccc4)nc3c2)cc1)Nc1cc(C(F)(F)F)ccc1F [GW709042A] | 100 | 70 | 92 | 89 | 98 | 91 | 89 | 93 | 70 | 88 |
| COc1ccccc1-c1cc(/C=C2\C(=O)Nc3ncc(Br)cc32)cc(Br)c1O [GW442130X] | 100 | 100 | 89 | 100 | 91 | 100 | 100 | 100 | 100 | 87 |
| O=C(Nc1n[nH]c2nc(-c3ccc(O)cc3)c(Br)cc12)C1CC1 [SB-725317] | 100 | 41 | 100 | 100 | 100 | 100 | 100 | 100 | 100 | 76 |

| Structure (SMILES) | Percent Control (SIK) [%] | Percent Control (SLK) [%] | Percent Control (SNARK) [%] | Percent Control (SNRK) [%] | Percent Control (SRC) [%] | Percent Control (SRMS) [%] | Percent Control (SRPK1) [%] | Percent Control (SRPK2) [%] | Percent Control (SRPK3) [%] | Percent Control (STK16) [%] |
| --- | --- | --- | --- | --- | --- | --- | --- | --- | --- | --- |
| COc1ccc2c(-c3ccnc(Nc4cccc(OC(F)(F)F)c4)n3)cnn2n1 [GW810372X] | 100 | 100 | 73 | 98 | 100 | 99 | 88 | 87 | 92 | 9.4 |
| CCn1c(-c2nonc2N)nc2c(C#CC(C)(C)O)nc(OCCNC)cc21.Cl [GSK949675] | 89 | 100 | 41 | 100 | 100 | 100 | 84 | 100 | 100 | 100 |
| NS(=O)(=O)c1ccc(N/N=C2\C(=O)Nc3ccc(C(=O)NCCc4c[nH]cn4)cc32)cc1 [GW300660X] | 100 | 100 | 6.9 | 100 | 100 | 90 | 86 | 100 | 76 | 34 |
| Cl.O=S1CCN(Cc2ccc(-c3ccc4ncnc(Nc5ccc(OCc6ccccc6)c(F)c5)c4c3)o2)CC1 [GW576924A] | 100 | 100 | 96 | 100 | 100 | 100 | 100 | 100 | 78 | 100 |
| COc1cc2ncnc(Nc3ccc4c(cnn4Cc4ccccc4)c3)c2cc1OC.Cl [GW282449A] | 100 | 77 | 100 | 100 | 100 | 50 | 92 | 100 | 97 | 100 |
| Cl.O=C(O[C@H]1CN[C@H](C#Cc2cc3ncnc(Nc4ccc5c(cnn5Cc5ccccc5)c4)c3s2)C1)N1CCOCC1 [GSK200398A] | 100 | 98 | 100 | 100 | 100 | 92 | 84 | 85 | 100 | 100 |
| Cl.c1ccc(Cc2nc3ccc(Nc4ncnc5ccccc45)cc3[nH]2)cc1 [GR269666A] | 100 | 100 | 100 | 100 | 100 | 100 | 100 | 100 | 78 | 100 |
| CN(C)CCNC(=O)Nc1ccc(N(C)c2ccnc(Nc3ccc(CS(C)(=O)=O)cc3)n2)cc1.Cl [GW830900A] | 74 | 42 | 43 | 77 | 100 | 95 | 17 | 100 | 7.7 | 30 |
| C/C(Nc1ccc(S(N)(=O)=O)cc1)=C1/C(=O)Nc2ccccc21 [GW335962X] | 100 | 92 | 65 | 100 | 100 | 91 | 82 | 88 | 87 | 41 |
| CN(C)c1cc2c(Nc3ccc4c(cnn4Cc4ccccc4)c3)ncnc2cn1 [GW282974X] | 29 | 81 | 100 | 88 | 100 | 74 | 82 | 100 | 97 | 88 |
| NS(=O)(=O)c1ccc(Nc2ncc(-c3ccccc3)o2)cc1 [GW572399X] | 100 | 100 | 79 | 100 | 100 | 100 | 94 | 100 | 98 | 31 |
| NS(=O)(=O)c1ccc(N/N=C2\C(=O)Nc3ccc(C(=O)NCc4ccncc4)cc32)cc1 [GW300657X] | 95 | 100 | 8.9 | 100 | 100 | 93 | 89 | 6.6 | 72 | 23 |
| CC1=C(C(=O)Nc2ccc3[nH]ncc3c2)C(c2ccc(Cl)c(Cl)c2)CC(=O)N1 (stereo not shown) [GSK299115A] | 97 | 98 | 25 | 100 | 80 | 88 | 99 | 100 | 90 | 85 |
| COc1cc(C)c(N(C)C(=O)CN(C)C)cc1Nc1nc(Nc2cccc(F)c2C(N)=O)c2cc[nH]c2n1 [GSK2219385] | 100 | 100 | 100 | 76 | 100 | 100 | 90 | 100 | 100 | 83 |
| CCS(=O)(=O)c1ccc(OC)c(Nc2ncc(-c3cccc(F)c3)o2)c1 [GW621970X] | 100 | 100 | 100 | 100 | 19 | 67 | 92 | 97 | 100 | 38 |
| Cl.O=C(Nc1ccc(Oc2ccc3[nH]c(NC(=O)c4ccco4)nc3c2)cc1)Nc1cc(C(F)(F)F)ccc1F [GW683134A] | 100 | 40 | 100 | 95 | 96 | 100 | 100 | 100 | 84 | 92 |
| NS(=O)(=O)c1ccc(N/N=C2\C(=O)Nc3ccc(-c4cnco4)cc32)cc1 [GW276655] | 77 | 86 | 49 | 55 | 83 | 73 | 100 | 100 | 76 | 46 |
| COc1cc(C=NNc2ncnc3c2cnn3-c2ccccc2)ccc1O [GW513184X] | 79 | 79 | 87 | 100 | 59 | 100 | 33 | 100 | 100 | 100 |
| COc1cccc(-n2ncc3c(N/N=C/c4ccncc4)ncnc32)c1 [GW784752X] | 100 | 100 | 100 | 100 | 54 | 99 | 94 | 100 | 99 | 82 |
| CCc1ccc(Oc2nccc(-c3c(-c4ccc(F)cc4)ncn3C3CCNCC3)n2)cc1 [SB-242719] | 100 | 79 | 87 | 99 | 100 | 91 | 82 | 100 | 88 | 89 |

Reference: article PMC7826789 (International Journal of Molecular Sciences, 2021)
